# Measured values as given in ChEMBL document CHEMBL1961873, “Compounds: GSK PKIS; Assays: Nanosyn kinase panel” (2012).
# Key:
# [1] = molecular target: Ribosomal protein S6 kinase alpha-6 (Homo sapiens) (UniProt Q9UK32); details: at 1 µM;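 further: each value is a mean inhibition of RSK4 from a GSK PKIS panel screen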
# [2] = molecular target: T1, Serine/threonine-protein kinase Sgk1 (Homo sapiens) (UniProt O00141); details: at 0.1 µM
# T1 sequence (whole entry): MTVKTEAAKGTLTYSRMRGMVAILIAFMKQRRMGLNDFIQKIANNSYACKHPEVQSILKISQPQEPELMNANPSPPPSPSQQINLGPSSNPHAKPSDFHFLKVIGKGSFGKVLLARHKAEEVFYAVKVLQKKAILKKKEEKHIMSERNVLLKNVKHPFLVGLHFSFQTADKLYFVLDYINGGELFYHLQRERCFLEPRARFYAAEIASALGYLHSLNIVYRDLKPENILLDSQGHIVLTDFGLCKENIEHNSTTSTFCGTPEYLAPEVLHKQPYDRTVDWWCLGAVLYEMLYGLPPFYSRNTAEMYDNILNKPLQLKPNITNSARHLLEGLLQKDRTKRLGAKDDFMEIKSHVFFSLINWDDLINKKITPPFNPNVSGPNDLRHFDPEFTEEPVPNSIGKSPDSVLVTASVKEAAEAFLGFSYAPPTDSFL
# [3] = molecular target: T1, Serine/threonine-protein kinase Sgk1 (Homo sapiens); details: at 1 µM
# [4] = molecular target: T2, Serine/threonine-protein kinase Sgk2 (Homo sapiens) (UniProt Q9HBY8); details: at 0.1 µM
# T2 sequence (whole entry): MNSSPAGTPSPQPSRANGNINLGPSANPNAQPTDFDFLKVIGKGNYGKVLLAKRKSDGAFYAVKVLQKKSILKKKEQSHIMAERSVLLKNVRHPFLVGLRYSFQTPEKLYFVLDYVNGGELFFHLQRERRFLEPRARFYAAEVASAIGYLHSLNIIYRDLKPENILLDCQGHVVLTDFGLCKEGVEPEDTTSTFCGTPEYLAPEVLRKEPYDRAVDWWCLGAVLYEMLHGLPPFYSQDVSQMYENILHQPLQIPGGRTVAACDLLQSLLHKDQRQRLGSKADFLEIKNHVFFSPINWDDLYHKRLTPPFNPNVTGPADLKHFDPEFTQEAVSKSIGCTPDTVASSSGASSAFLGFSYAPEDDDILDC
# [5] = molecular target: T2, Serine/threonine-protein kinase Sgk2 (Homo sapiens); details: at 1 µM
# [6] = molecular target: T3, Serine/threonine-protein kinase Sgk3 (Homo sapiens) (UniProt Q96BR1); details: at 0.1 µM
# T3 sequence (whole entry): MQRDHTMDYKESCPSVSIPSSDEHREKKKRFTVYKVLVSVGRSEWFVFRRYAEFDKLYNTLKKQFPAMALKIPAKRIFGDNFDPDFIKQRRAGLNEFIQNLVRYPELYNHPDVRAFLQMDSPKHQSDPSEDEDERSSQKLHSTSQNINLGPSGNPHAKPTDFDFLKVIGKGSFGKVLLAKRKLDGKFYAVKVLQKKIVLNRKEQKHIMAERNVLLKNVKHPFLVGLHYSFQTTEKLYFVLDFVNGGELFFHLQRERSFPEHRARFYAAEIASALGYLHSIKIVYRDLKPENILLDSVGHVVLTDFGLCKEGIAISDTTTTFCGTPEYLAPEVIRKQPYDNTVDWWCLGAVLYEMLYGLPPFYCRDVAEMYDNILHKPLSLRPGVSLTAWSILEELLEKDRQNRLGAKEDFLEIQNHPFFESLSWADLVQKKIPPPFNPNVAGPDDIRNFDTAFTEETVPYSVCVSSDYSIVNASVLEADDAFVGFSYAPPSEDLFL
# [7] = molecular target: T3, Serine/threonine-protein kinase Sgk3 (Homo sapiens); details: at 1 µM
# [8] = molecular target: 5'-AMP-activated protein kinase catalytic subunit alpha-1 (Homo sapiens) (UniProt Q13131); details: at 0.1 µM
# Sequence of 5'-AMP-activated protein kinase catalytic subunit alpha-1 (Homo sapiens) (Q13131 whole entry, looked up): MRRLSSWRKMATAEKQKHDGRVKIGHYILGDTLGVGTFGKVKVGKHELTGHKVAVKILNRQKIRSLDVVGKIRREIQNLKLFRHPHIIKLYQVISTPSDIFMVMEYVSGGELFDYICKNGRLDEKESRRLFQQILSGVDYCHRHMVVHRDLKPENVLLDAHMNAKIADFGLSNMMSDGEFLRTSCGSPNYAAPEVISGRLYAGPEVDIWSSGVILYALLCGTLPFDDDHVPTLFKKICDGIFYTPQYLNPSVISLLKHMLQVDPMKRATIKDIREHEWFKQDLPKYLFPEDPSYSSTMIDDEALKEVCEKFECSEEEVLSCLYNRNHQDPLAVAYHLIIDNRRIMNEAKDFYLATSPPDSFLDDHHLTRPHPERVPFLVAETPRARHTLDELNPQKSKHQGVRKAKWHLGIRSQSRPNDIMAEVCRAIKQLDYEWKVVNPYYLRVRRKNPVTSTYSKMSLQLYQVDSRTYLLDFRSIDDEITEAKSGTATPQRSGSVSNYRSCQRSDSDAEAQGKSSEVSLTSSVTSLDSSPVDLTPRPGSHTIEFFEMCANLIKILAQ
# [9] = molecular target: 5'-AMP-activated protein kinase catalytic subunit alpha-1 (Homo sapiens) (UniProt Q13131); details: at 1 µM
# [10] = molecular target: 5'-AMP-activated protein kinase catalytic subunit alpha-2 (Homo sapiens) (UniProt P54646); details: at 0.1 µM
# Sequence of 5'-AMP-activated protein kinase catalytic subunit alpha-2 (Homo sapiens) (P54646 whole entry, looked up): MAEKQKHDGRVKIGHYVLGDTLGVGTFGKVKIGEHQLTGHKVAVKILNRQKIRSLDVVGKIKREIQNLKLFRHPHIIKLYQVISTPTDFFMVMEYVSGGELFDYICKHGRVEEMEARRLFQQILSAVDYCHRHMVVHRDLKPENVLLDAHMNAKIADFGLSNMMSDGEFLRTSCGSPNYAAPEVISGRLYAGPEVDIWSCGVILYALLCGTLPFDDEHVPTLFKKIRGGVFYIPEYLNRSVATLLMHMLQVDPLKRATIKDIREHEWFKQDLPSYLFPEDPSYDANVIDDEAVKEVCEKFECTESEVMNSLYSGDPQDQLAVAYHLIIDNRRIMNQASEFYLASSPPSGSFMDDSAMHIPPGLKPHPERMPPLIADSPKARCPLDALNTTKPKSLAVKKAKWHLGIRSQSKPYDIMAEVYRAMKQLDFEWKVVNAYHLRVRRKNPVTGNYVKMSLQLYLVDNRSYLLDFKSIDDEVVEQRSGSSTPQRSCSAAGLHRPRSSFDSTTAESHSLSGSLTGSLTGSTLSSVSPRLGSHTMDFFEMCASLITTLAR
# [11] = molecular target: 5'-AMP-activated protein kinase catalytic subunit alpha-2 (Homo sapiens) (UniProt P54646); details: at 1 µM
# [12] = molecular target: T4, NUAK family SNF1-like kinase 1 (Homo sapiens) (UniProt O60285); details: at 0.1 µM
# T4 sequence (whole entry): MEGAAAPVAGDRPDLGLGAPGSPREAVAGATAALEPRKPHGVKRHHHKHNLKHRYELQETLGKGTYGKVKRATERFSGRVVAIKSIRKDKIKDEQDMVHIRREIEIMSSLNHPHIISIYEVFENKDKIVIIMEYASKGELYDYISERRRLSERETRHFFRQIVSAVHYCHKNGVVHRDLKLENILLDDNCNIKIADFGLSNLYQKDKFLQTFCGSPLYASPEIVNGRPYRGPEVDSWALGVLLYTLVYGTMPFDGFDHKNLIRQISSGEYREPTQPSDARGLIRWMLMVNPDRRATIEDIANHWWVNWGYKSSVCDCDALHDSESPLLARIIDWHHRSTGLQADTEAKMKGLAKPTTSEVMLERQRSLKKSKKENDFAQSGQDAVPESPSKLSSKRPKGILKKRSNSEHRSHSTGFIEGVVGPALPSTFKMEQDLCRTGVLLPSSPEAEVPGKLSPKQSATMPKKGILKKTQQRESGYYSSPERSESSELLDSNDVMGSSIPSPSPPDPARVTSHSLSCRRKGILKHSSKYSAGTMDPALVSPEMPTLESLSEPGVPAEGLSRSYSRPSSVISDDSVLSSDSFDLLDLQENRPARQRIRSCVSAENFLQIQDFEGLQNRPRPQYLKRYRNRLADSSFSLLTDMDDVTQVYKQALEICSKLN
# [13] = molecular target: T4, NUAK family SNF1-like kinase 1 (Homo sapiens); details: at 1 µM
# [14] = molecular target: T5, Serine/threonine-protein kinase BRSK1 (Homo sapiens) (UniProt Q8TDC3); details: at 0.1 µM
# T5 sequence (whole entry): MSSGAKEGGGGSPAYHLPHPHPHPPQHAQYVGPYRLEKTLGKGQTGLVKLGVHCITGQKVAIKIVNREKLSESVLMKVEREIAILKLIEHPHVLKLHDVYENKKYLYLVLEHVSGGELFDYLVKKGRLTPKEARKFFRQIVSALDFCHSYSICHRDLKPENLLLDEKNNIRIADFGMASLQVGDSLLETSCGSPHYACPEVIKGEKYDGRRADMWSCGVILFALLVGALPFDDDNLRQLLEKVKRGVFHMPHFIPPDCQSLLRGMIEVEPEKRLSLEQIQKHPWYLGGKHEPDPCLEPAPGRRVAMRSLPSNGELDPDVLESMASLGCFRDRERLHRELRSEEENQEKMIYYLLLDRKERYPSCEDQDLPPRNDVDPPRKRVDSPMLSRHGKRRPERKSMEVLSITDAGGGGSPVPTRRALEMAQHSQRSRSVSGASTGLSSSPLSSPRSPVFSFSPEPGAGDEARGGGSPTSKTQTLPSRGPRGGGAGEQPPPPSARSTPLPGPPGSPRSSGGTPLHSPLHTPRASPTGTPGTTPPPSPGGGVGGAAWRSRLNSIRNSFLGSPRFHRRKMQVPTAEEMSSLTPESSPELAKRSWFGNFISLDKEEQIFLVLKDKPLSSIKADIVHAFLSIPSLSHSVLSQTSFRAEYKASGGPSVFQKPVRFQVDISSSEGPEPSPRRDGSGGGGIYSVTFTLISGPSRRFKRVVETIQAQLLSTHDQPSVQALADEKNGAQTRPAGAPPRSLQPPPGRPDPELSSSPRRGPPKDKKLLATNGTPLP
# [15] = molecular target: T5, Serine/threonine-protein kinase BRSK1 (Homo sapiens); details: at 1 µM
# [16] = molecular target: T6, Serine/threonine-protein kinase BRSK2 (Homo sapiens) (UniProt Q8IWQ3); details: at 0.1 µM
# T6 sequence (whole entry): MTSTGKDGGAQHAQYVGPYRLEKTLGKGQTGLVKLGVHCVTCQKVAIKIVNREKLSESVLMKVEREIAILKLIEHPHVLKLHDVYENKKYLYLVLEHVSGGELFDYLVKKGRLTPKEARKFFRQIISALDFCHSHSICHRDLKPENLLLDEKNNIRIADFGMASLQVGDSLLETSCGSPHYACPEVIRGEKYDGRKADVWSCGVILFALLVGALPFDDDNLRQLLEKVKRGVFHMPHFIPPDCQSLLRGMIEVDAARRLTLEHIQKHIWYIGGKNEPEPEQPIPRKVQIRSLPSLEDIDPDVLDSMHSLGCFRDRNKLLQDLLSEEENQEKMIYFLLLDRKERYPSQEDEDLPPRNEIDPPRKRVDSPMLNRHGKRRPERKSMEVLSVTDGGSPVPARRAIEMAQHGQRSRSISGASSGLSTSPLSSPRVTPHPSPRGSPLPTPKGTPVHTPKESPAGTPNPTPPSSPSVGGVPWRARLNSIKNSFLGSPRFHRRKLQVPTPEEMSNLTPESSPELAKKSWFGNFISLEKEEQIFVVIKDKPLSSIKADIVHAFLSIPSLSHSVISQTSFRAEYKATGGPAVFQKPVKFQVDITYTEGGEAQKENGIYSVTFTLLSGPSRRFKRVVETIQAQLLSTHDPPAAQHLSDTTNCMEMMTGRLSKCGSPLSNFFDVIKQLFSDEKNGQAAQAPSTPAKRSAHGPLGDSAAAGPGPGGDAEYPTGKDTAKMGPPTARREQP
# [17] = molecular target: T6, Serine/threonine-protein kinase BRSK2 (Homo sapiens); details: at 1 µM
# [18] = molecular target: Calcium/calmodulin-dependent protein kinase type 1D (Homo sapiens) (UniProt Q8IU85); details: at 0.1 µM
# Sequence of Calcium/calmodulin-dependent protein kinase type 1D (Homo sapiens) (Q8IU85 whole entry, looked up): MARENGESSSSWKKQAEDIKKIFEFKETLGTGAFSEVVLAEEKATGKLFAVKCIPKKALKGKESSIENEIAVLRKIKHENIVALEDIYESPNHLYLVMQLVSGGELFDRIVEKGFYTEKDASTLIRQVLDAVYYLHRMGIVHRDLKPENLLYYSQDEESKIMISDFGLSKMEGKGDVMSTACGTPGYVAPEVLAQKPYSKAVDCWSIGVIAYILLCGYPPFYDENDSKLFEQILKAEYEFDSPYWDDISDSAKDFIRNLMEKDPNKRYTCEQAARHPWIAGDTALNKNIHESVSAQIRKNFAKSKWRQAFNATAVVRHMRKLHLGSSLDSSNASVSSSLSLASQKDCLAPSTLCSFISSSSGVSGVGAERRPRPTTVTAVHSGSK
# [19] = molecular target: Calcium/calmodulin-dependent protein kinase type 1D (Homo sapiens) (UniProt Q8IU85); details: at 1 µM
# [20] = molecular target: Calcium/calmodulin-dependent protein kinase type II subunit alpha (Homo sapiens) (UniProt Q9UQM7); details: at 0.1 µM;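 further: reported values are averages (mean inhibition of CAMK2A)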
# Sequence of Calcium/calmodulin-dependent protein kinase type II subunit alpha (Homo sapiens) (Q9UQM7 whole entry): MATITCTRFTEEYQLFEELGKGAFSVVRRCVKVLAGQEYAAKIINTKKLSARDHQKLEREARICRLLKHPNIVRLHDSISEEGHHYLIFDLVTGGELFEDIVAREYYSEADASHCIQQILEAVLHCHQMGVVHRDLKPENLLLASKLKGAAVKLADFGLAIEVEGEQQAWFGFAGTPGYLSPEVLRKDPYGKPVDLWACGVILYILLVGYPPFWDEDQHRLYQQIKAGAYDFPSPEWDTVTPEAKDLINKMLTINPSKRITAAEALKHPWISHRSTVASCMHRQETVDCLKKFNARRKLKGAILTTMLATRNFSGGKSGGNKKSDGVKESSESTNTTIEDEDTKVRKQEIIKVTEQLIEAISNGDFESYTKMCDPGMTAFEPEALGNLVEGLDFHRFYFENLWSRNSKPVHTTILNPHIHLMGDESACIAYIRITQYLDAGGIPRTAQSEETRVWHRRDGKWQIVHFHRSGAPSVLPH
# Sequence of Ribosomal protein S6 kinase alpha-6 (Homo sapiens) (Q9UK32 whole entry): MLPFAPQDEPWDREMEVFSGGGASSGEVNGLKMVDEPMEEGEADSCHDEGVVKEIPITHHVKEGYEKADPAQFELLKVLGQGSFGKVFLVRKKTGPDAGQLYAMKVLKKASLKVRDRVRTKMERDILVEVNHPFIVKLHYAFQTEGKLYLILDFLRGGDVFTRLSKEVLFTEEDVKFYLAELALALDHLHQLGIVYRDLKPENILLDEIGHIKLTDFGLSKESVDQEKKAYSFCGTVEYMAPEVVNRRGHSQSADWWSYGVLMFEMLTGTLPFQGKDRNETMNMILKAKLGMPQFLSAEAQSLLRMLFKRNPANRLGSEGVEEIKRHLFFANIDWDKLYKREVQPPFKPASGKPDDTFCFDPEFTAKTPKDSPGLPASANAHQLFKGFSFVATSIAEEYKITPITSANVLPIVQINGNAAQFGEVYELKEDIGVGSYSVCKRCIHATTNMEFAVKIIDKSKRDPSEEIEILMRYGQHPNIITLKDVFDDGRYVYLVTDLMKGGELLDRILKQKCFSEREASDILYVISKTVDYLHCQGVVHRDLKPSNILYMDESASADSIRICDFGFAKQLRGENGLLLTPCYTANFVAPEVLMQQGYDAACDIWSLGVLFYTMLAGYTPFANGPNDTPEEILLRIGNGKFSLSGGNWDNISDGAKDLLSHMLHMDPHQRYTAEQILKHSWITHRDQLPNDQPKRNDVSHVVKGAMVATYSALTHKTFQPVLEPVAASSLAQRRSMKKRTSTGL
Compound,inhibition [1] [%],inhibition [2] [%],inhibition [3] [%],inhibition [4] [%],inhibition [5] [%],inhibition [6] [%],inhibition [7] [%],inhibition [8] [%],inhibition [9] [%],inhibition [10] [%],inhibition [11] [%],inhibition [12] [%],inhibition [13] [%],inhibition [14] [%],inhibition [15] [%],inhibition [16] [%],inhibition [17] [%],inhibition [18] [%],inhibition [19] [%],inhibition [20] [%]
COC(=O)Nc1nc2ccc(Sc3ccc(NC(=O)Nc4cc(C(F)(F)F)ccc4F)cc3)cc2[nH]1,0.24,0.54,4.52,0.41,0.74,-0.29,0.03,0.86,0.23,-4.11,1.29,3.62,-4.85,-1.14,0.16,-0.46,1.01,0.9,0.37,3
COc1cc2ncn(-c3cc(OCc4cccs4)c(C(N)=O)s3)c2cc1OC,9.08,5.73,8.78,4.34,10.6,5.06,6.9,3.16,12.8,3.12,5.5,20.1,63.2,9,50,16.6,60.6,0.15,0.12,2.87
COc1ccc(-c2ccc3c(NC(=O)C4CC4)n[nH]c3n2)cc1,0.85,1.6,6,1.24,3.76,2.58,3.92,1.15,2.02,0.53,1.68,-0.56,0.04,0.19,4.83,3.16,10.7,-0.49,-0.83,0.49
CCS(=O)(=O)c1ccc(OC)c(Nc2ncc(-c3cccc(-c4ccccc4F)c3)o2)c1,0.75,1.23,0.04,1.37,1.29,-0.5,-0.32,0.4,0.95,1.79,1.37,1.73,2.9,-0.47,0.8,0,-0.51,0.44,0.18,-1.21
Fc1ccc(-c2nc3n(c2-c2ccncc2)CCS3)cc1,3.9,3.17,4.66,2.05,4.96,1.96,2.6,2.91,2.64,4.5,5.23,0.54,2.44,0.25,0.24,0.52,0.5,0.49,-0.26,3.63
O=C(Nc1n[nH]c2nc(-c3ccc(O)cc3)c(Br)cc12)C1CC1,59.7,3.83,12.1,6.54,24.8,5.88,16.7,5.78,20.1,4.36,12.1,8.05,30.2,25.8,66.8,33.5,70.2,3.09,14.4,4.24
Fc1ccc(-c2c(-c3ccncc3)nc3n2CCS3)cc1,2.25,3.2,4.05,1.42,3.7,1.96,5.06,3.33,6.81,3.93,4.29,-0.3,1.86,-0.79,0.97,0.47,3.65,2.44,-0.09,0.37
CCc1cccc(CC)c1/C=C/c1cncc(C(=O)NC)c1,1.72,2.19,-0.86,3.62,-2.52,0.54,0.72,1.05,1.48,0.22,2.36,1.6,6.57,1.79,0.96,0.46,0.3,0.62,1.99,3.18
CCc1ccc(Oc2nccc(-c3c(-c4ccc(F)cc4)ncn3C3CCNCC3)n2)cc1,3.1,-1.02,1.21,-0.69,1.93,-0.71,1.87,5.5,8.69,5.08,7.27,-0.89,3.95,1.81,-0.56,1.84,3.86,1.54,3.63,4.59
O=C1Nc2ccc(I)cc2C1=Cc1cc(Br)c(O)c(Br)c1,3.84,0.41,2.04,1.05,0.89,3.3,1.73,1.53,3.41,6.97,3.18,-1.04,3.51,3.87,0.15,0.3,2.23,1.27,2.96,4.96
COc1cc(N2CCN(C(C)C)CC2)ccc1Nc1nc(Nc2ccc(F)cc2C(=O)NC[C@@H](O)CO)c2cc[nH]c2n1,8.27,4.42,7.18,2.67,4.33,2.59,6.24,4.23,5.78,2.37,3.64,4.38,17.2,-0.14,1.34,2.44,2.82,0.93,11,4.06
NS(=O)(=O)c1ccc(N/N=C2\C(=O)Nc3ccc(-c4cnco4)cc32)cc1,5.02,1.68,10.2,1.11,3.35,1.34,5.76,3.38,15.9,5.38,11.8,5.26,35.2,2.76,14.5,3.56,23.8,-0.53,2.62,0.21
CCN(CC)Cc1ccc(Nc2nccc(-c3cnn4ncccc34)n2)cc1,9.62,1.11,7.61,3.89,4.57,3.92,2.8,3.26,9.99,7.01,12.7,69,84.3,3.36,3.16,2.2,10.6,-0.62,4.23,2.6
